PI4K2A block – inhibitors of human PI4K2A; Q9BTU6; purified PI4K2A, ADP-Glo luminescence, 1 h; hits give low values; activity change, negative = inhibition, % at 76.9 µM; 420,000 tested, 0.13% active; AID 1346378; in the data active = activity change below about -50%; inconclusive = mostly about -30% to -49%;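 note: -100% = wells without enzyme as full effect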
Target sequence (Q9BTU6 whole entry, looked up): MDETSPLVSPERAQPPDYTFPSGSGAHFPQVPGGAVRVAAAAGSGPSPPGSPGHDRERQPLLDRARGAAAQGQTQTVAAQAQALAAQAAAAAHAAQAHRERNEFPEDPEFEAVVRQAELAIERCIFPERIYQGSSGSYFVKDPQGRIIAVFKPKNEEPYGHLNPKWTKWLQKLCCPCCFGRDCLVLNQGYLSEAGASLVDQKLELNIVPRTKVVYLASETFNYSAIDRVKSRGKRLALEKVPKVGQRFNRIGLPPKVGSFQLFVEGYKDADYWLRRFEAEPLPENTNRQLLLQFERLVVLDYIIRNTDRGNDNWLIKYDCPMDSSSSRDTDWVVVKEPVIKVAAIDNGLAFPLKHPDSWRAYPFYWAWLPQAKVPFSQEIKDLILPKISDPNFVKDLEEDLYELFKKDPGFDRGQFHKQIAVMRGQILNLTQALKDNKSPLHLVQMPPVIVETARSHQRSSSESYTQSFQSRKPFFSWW
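PI4K2A activity was measured by ADP-Glo luminescence: enzyme (4 ug/mL stock) and phosphatidylinositol (1.2 mM stock) in Tris pH 7.5/MgCl2/EGTA/Triton X-100 buffer were reacted with ATP (300 microM stock) for one hour at ambient temperature.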
D3 ag – D3 dopamine receptor (human) agonism; P35462; D3R DiscoveRx beta-arrestin cells, luminescence, 90 min; max activation, %; 410,000 tested, 0.58% active; AID 652048; in the data active = max activation above about 30%; note: 0% is about no effect
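Cells at 1500/well, incubated overnight, then treated with pinned compounds (dopamine as control) for 90 min at 37 degrees C. DiscoveRx reagent added for 30 - 60 minutes at room temperature; luminescence read.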
RGS4 inhibitor – inhibitors of human regulator of G protein signaling 4; P49798; Transcreener GDP fluorescence polarization, RGS4-accelerated GTP hydrolysis; Potency, µM (highest dose often 114 µM), inactives show top-dose activity change, negative = inhibition, most hits filed as inhibitors; 390,000 tested, 0.039% active; active = well fitted inhibition curve with a large enough effect; inconclusive = small, poorly fitted or top-dose-only effect; inactive = no such curve, though single readings can be large or run the other way; note: potency is the fitted concentration of half-maximal effect; % is set by controls: 0 for no effect and ±100 for the full control effect; nearly all actives have a fitted effect of over 75% in size
Target sequence (P49798 whole entry, looked up): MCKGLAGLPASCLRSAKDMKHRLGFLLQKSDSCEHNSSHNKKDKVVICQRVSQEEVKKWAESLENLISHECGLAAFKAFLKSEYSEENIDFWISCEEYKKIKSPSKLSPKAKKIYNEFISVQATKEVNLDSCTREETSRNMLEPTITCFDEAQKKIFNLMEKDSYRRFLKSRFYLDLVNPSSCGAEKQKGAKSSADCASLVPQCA
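MLSMR compounds (23 nl, pin-transferred) preincubated 10 min at room temperature with a 500nM (2x) first reagent, then RGS4 at 900nM (2x) plus Transcreener GDP mix added; fluorescence polarization (620/688 nm) read before and after 90 min at 30 °C.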
Akt phos inh – blocks phosphorylation of Akt | Neuro2A IGF-stimulated pAkt S473 HTRF, 20 min; hits give low values | activity change, % for hits at 50 µM | 360,000 tested, 0.32% active; in the data active = activity change below about -80%; inconclusive = mostly about -51% to -80%; note: % is set by controls: 0 for no effect and ±100 for the full control effect
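Single-point screen (50 µM final compound) in Neuro2A cells stimulated 20 min with 6 nM IGF at 37 deg C. After lysis, Ser473-phosphorylated Akt read by HTRF (ex 330 nm, em 615/665 nm) as the 665/615 ratio.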
LDHA inh – blocks human lactate dehydrogenase A; purified LDHA, NADH/diaphorase-resazurin fluorescence; hits give low values; activity change, % (values are at about 110 or 230 µM); 480,000 tested, 0.15% active; in the data active = activity change below about -30%; inconclusive = mostly about -25% to -30%;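 note: plate controls were DMSO wells for no effect and wells without enzyme for full effect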
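Remaining NADH was detected by diaphorase (0.133 mg/mL) converting 37 µM resazurin to fluorescent resorufin, read at 0 and 20 minutes. The preceding 5-minute room-temperature reaction used 2 nM LDHA, 0.2 mM sodium pyruvate and 0.06 mM NADH at pH 7.4.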
D3 antag – D3 dopamine receptor (human) antagonism. P35462. 360,000 tested, 2.5% active. D3R cells, DiscoveRx beta-arrestin luminescence, antagonist mode; hits give low values. max response, negative = inhibition, %. AID 652054; in the data active = max response below about -50%; inconclusive = no clear call, values can overlap the other calls; note: % is set by controls: 0 for no effect and ±100 for the full control effect
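Cells plated overnight at 1500 cells/well, then exposed to library compounds with dopamine controls for 90 minutes at 37 degrees C. DiscoveRx reagent added for 30–60 minutes at room temperature; luminescence read, quantitative HTS format.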
Numbers without * were called inactive; i = inactive; ? = inconclusive; nt = not tested or not shown. Rows were chosen to be rich in hits. Some 2.8% of all compounds tested hit in one or more screens of this group.

SMILES	PI4K2A block	D3 ag	RGS4 inhibitor	Akt phos inh	LDHA inh	D3 antag
Cc1cc(NC(=O)N2CCSc3ncccc32)ccc1Br	nt	nt	nt	nt	9	nt
COc1ccc(C(=O)O)c(OCc2ccc(C#N)cc2)c1	nt	nt	nt	nt	-7	nt
Cc1cccc(C(=O)Oc2csc(=S)n2C(=O)c2cccc(C)c2)c1	-1	3	-36%	i	-33*	18
CCC(C)[C@H](NC(=O)NC1CCN(Cc2ccccc2)CC1)C(=O)OC (some centres undefined)	4	-38	-3%	i	-5	-50*
CC(C)Sc1ccc2nn(CC(=O)Nc3ccc(Cl)cc3)c(=O)n2n1	nt	nt	nt	nt	9	nt
CN1C(C(=O)Nc2ccc(C(=O)O)cc2)=C(O)c2ccccc2S1(=O)=O	-7	60*	23%	i	-8	-11
CCOc1ccc(-n2c(SCC(=O)OC)nc3ccccc3c2=O)cc1	nt	nt	nt	nt	1	nt
OC(COc1ccc(Cl)cc1)CN1CCN(c2ccccc2)CC1 (centres undefined)	-11	-2	15%	i	-4	-87*
CCN1CCN(CC(O)COCC2COc3ccccc3O2)CC1 (centres undefined)	-8	-4	-8%	i	-1	-12
Cc1ccc(NC(=S)c2nc3ccccc3s2)cc1	-82*	0	?	i	-8	67
Cc1ccc2cccc(OCC(=O)Nc3ccc4c(c3)OCO4)c2n1	0	4	-6%	i	-6	-2
O=[N+]([O-])c1ccc(S(=O)(=O)NCC(c2cccnc2)N2CCc3ccccc3C2)cc1 (centres undefined)	-2	-4	-14%	i	-5	3
COc1ccc(Cl)cc1-c1n[nH]c(=S)n1C1CCCCC1	0	-2	-26%	i	-4	-60*
O=S(=O)(NC1=NCN(CCc2ccccc2)CN1)c1ccccc1	nt	nt	nt	nt	5	nt
O=C(NCC1CCCO1)c1ccccc1NS(=O)(=O)c1ccc2[nH]c(=O)[nH]c2c1 (centres undefined)	nt	nt	nt	nt	0	nt
O=C(C/C=N/OCc1ccc(F)cc1Cl)c1cnc(-c2ccccc2)s1	-3	4	-13%	-97%*	1	?
O=C(CCN1C(=O)/C(=C\c2cccs2)SC1=S)Nc1nccs1	0	13	-13%	i	-6	-52*
CN(C(=O)COn1nnc2ccc(S(=O)(=O)N3CCOCC3)cc21)c1ccccc1	-2	6	-11%	i	-8	22
O=C(NCc1ccccn1)c1c(O)c2cccc3c2n(c1=O)CC3	-6	-4	-17%	i	5	-56*
Cc1ccc(S(=O)(=O)N2CCCCC2)cc1NC(=O)Cn1ncc(Cl)c(Cl)c1=O	?	-20	-24%	i	4	-64*
CC(C)Cn1c(SCC(=O)NC(C)c2ccc(F)cc2F)nc2ncccc2c1=O (centres undefined)	nt	nt	nt	nt	-22	nt
CCOC(=O)c1c(/N=C/c2cccc([N+](=O)[O-])c2O)sc(C)c1C	-7	-12	?	i	19	-102*
CC(C)(C)c1ccc(OCCNCc2ccccc2)cc1	-24	-16	-13%	i	-15	-53*
Cc1cc(NC(=O)C2CC=CCC2C(=O)O)no1 (centres undefined)	-2	2	21%	i	1	-54*
CCCCN(CCCC)c1nc2c([nH]1)c(=O)[nH]c(=O)n2C	nt	nt	nt	nt	-8	nt
SMILES	PI4K2A block	D3 ag	RGS4 inhibitor	Akt phos inh	LDHA inh	D3 antag
C/C(=C\c1cccc(F)c1)C1Nc2cccc3cccc(c23)N1	nt	nt	nt	nt	7	nt
O=C(OCc1ccc(Cl)cc1Cl)c1ccc(O)cc1	nt	nt	nt	nt	4	nt
O=c1[nH]c(N2CCOCC2)nc2nccc(-c3ccsc3)c12	nt	nt	nt	nt	32	nt
COc1ccc(C)cc1C(C)NC(=O)CC1Sc2ccccc2NC1=O (centres undefined)	nt	nt	nt	nt	-8	nt
Cc1oc(=O)c(NC(=O)c2cccc(Cl)c2)cc1C(=O)c1ccccc1	2	-7	?	i	-2	-63*
CCCCNCCOc1ccccc1-c1ccccc1	1	-25	1%	i	-14	-99*
Cc1ccc(C)c(C(=O)Cn2ncc(Cl)c(Cl)c2=O)c1	10	-9	1%	i	-6	-28
Cc1ccc(O)c(N=Cc2cc(Cc3ccccc3)cc([N+](=O)[O-])c2O)c1	?	10	?	i	13	?
C=CC[C@H](CC(=O)N(CCO)Cc1ccccc1)C(=O)N[C@H](C)COC(=O)[C@@H](CC=C)Cc1ccc(F)cc1	1	7	8%	i	0	24
CC(CN1CCCCC1)OC(=O)C1c2ccccc2Oc2ccccc21 (centres undefined)	-2	-3	1%	i	4	-63*
COc1cc(OC)cc(C(=O)NC2CC3CCC(C2)N3Cc2ccco2)c1 (centres undefined)	-2	-10	28%	i	-6	-91*
Cc1ccc(NS(=O)(=O)c2cc(C(=O)Nc3cccc(N(C)S(C)(=O)=O)c3)ccc2C)c(C)c1	-2	43*	-22%	i	1	59
CCN(CC)S(=O)(=O)c1ccc(NC(=O)CC(NC(C)=O)c2ccccc2)cc1 (centres undefined)	-3	2	-28%	i	4	-78*
O=c1c2ccccc2[nH]c(=S)n1CCN1CCCCC1	-1	-13	-36%	i	2	-14
CCN1CCCC1CNC(=O)c1cc(S(N)(=O)=O)ccc1OC (centres undefined)	2	nt	?	i	-7	-98*
CCOc1ccc(C(=O)NCCNC(=O)c2ccc(OCC)cc2)cc1	0	4	-20%	i	-6	11
CSc1ccc(CN(C)CC(=O)Nc2ccc(C)cc2Br)cc1	-10	-35	-2%	i	-3	-56*
CC1Cc2ccccc2N1C(=O)CN1CCN(Cc2ccccc2)CC1 (centres undefined)	0	-11	15%	i	-23	-78*
COc1cc2c(C(=O)NCCCN3CCN(c4cccc(Cl)c4)CC3)cn(C)c(=O)c2cc1OC	-4	31*	-3%	i	-2	-56*
OC(COCC1COc2ccccc2O1)CN1CCN(c2ccccc2)CC1 (centres undefined)	-4	33*	-32%	i	-5	-7
O=[N+]([O-])/C=C/c1cn(Cc2ccc(Cl)cc2)c2ccccc12	23	-4	-41%	i	2	-53*
CNC[C@@H](C)NC[C@@H](Cc1ccccc1)NCCc1ccccc1	2	-3	14%	i	-10	-86*
Cn1c(=O)n(C)c2cc(SCc3ccco3)c(NC(=O)c3ccccc3)cc21	nt	nt	nt	nt	2	nt
O=C(c1cn(-c2ccccc2)nc1-c1cccnc1)N1CCN(c2ccc(F)cc2)CC1	nt	nt	nt	nt	-2	nt

Compound activity deposited in PubChem by National Center for Advancing Translational Sciences (NCATS).
